We go through ten molecules from PubChem BioAssay (EPA / NIEHS).

Each structure is given as a SMILES string. Active and inactive are the calls of the source. The calls were made as follows: active = hit-call score of the fitted dose curve at least 0.9, where 1 is the maximum; inactive = score below 0.9.

This test in a line: Tanguay_ZF_120hpf_ANY: Oregon State University Tanguay Lab 120 Hour Post-fertilization zebrafish Assay for Any Mortality and Malformation (AID 2284404). The protocol: Tanguay_ZF_120hpf is a whole embryo, multiplexed endpoint assay using zebrafish larvae exposed for 120 hours post fertilization on a 96-well plate.Tanguay_ZF_120hpf_ANY is one of one assay component(s) measured or calculated from the Tanguay_ZF_120hpf assay. It is designed to make measurements of developmental malformations and mortality as detected with brightfield microscopy and combines scoring from 13 other assay components measuring more specific morphologies.Data from the assay component Tanguay_ZF_120hpf_ANY was analyzed into 1 assay endpoints. This assay endpoint, Tanguay_ZF_120hpf_ANY, was analyzed in the positive analysis fitting direction relative to DMSO as the negative control and baseline of activity. Using a type of morphology reporter, gain-of-signal activity can be used to understand changes in developmentals as they relate to the whole embryo. To generalize the intended target to other relatable targets, this assay endpoint is annotated to the zebrafish development intended target family, where the subfamily is embryonic morphogenesis and mortality.
Zebrafish husbandry: Tropical 5D wild-type adult zebrafish were housed in at an approximate density of 1000 per 100 gallon tank at the Sinnhuber Aquatic Research Laboratory, Oregon State University, Corvallis, OR. Each tank was kept at standard laboratory conditions of 28C on a 14-h light/10-h dark photoperiod in fish water consisting of reverse osmosis water supplemented with a commercially available salt (Instant Ocean). Spawning funnels were placed into the tanks the night prior, and embryos were collected and staged. To increase bioavailability, the chorion was enzymatically removed using pronase (63.6mg/ml, >/= 3.5U/mg, Sigma-Aldrich: P5147) at 4 hours post fertilization (hpf) using a custom automated dechorionator.Chemical exposures: Six hpf dechorionated embryos were placed 1 embryo per well in a 96-well plate prefilled with 90 ul of EM using automated embryo placement systems (AEPS). Ten microliters of each row of dilution plate 2 was added to 2 exposure plates. The final DMSO concentration used was 0.64% (vol/vol). Thirty-two embryos were also exposed to 5uM trimethyltin chloride (positive control). Plates were sealed to prevent evaporation and foil covered to reduce light exposure and kept in a 28C incubator. Embryos were statically exposed until 120 hpf. At 24 hpf, embryos were assessed for photomotor response using a custom photomotor response analysis tool (PRAT) and for developmental toxicity endpoints (MO24: mortality at 24 hpf, DP: developmental progression, SM: spontaneous movement, and NC: notochord distortion). At 120 hpf, locomotor activity was measured using Viewpoint Zebralab and assessed for 13 endpoints. Zebrafish acquisition and analysis program (ZAAP), a custom program designed to inventory, acquire, and manage zebrafish data, was used to collect developmental endpoints as either present or absent (i.e., binary responses were recorded). If mortality occurred for an embryo (at either 24 or 120 hpf), the non-mortality endpoints were not measured.
With `NCC(F)(F)C(F)(F)C(F)(F)C(F)(F)F`, the molecule was called inactive. On to `FC(F)(F)COC(OCC(F)(F)F)OCC(F)(F)F`, for which the outcome was inactive.

On to `OC(O)(C(F)C(O)(O)C(F)(F)F)C(F)(F)F`, for which the AC50 is 40.5 µM (active). Turning to `OCCC(F)(F)C(F)(F)C(F)(F)C(F)(F)F`, the result was inactive. Still for that read-out and setting: under `C[Si](C)(C)C(F)(F)C(F)(F)C(F)(F)F` stands “inactive”.

`FC(F)=C(F)C(F)(F)C(F)(F)C(F)(F)C(F)(F)C(F)(F)C(F)(F)F`: the molecule was classed as inactive. With `FC(F)(F)C(F)(F)C(F)(F)C(F)(F)C(F)(F)C(F)(F)I`, the outcome was inactive. The same measure, in the same setting: under `FC(F)C(F)(F)COCC1CO1` (stereo not given) stands “inactive”; under `O=S(=O)(O)CCC(F)(F)C(F)(F)C(F)(F)C(F)(F)C(F)(F)C(F)(F)F`, “inactive”.

With `O=C(Cl)C(F)(F)C(F)(F)C(F)(F)C(=O)Cl`, the AC50 was 57.6 µM (active).

The AC50 is the concentration giving half of the maximal activity seen.
